# Among all 5,500 compounds or so, about 2,000 (36%) were called active. Roughly 18% stayed inconclusive and do not appear here. This is one part of the list. Values without a mark were called inactive. Rule as the data show it: active = normalized growth mostly below about 0.91 (no sharp cut-off); inconclusive = no clear call, values can overlap the other calls; inactive = mostly above about 0.92.
# Test: chemical genetic growth profiling, strain panel (AID 1159580);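 also: tested at 20 µM; growth read once vehicle control cultures reached saturation at 30 °C; 1 = growth at the plate median or of vehicle wells; lower values mean less growth of the strain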
# Conditions: growth OD
# [1] = S. cerevisiae deletion strains, locus YHR030C, strain SLT2, active compounds read low
# [2] = S. cerevisiae deletion strains, locus YHR079C, strain IRE1, active compounds read low
# [3] = S. cerevisiae deletion strains, locus YJL095W, strain BCK1, active compounds read low
# [4] = S. cerevisiae deletion strains, locus YJR066W, strain TOR1, active compounds read low
# [5] = S. cerevisiae deletion strains, locus YLR113W, strain HOG1, active compounds read low
# [6] = S. cerevisiae deletion strains, locus YNL183C, strain NPR1, active compounds read low
# [7] = S. cerevisiae deletion strains, locus YOR231W, strain MKK1, active compounds read low
# [8] = S. cerevisiae deletion strains, locus YPL256C, strain CLN2, active compounds read low
# [9] = S. cerevisiae deletion strains, locus YDR150W, strain NUM1, active compounds read low
# [10] = S. cerevisiae deletion strains, locus YGR229C, strain SMI1, active compounds read low
# [11] = S. cerevisiae deletion strains, locus YPL055C, strain LGE1, active compounds read low
# [12] = S. cerevisiae deletion strains, locus YPL241C, strain CIN2, active compounds read low
# [13] = S. cerevisiae deletion strains, locus YDL101C, strain DUN1, active compounds read low
compound,measurement,setting,value
COC(=O)C(c1ccccc1)C1CCCCN1 (stereo unspecified),normalized growth,[1],0.978
same,normalized growth,[2],0.975
same,normalized growth,[3],0.974
same,normalized growth,[4],0.934
same,normalized growth,[5],0.95
same,normalized growth,[6],0.891
same,normalized growth,[7],0.971
same,normalized growth,[8],0.972
O=C(NCCNCC(O)COc1ccc(O)cc1)N1CCOCC1 (stereo unspecified),normalized growth,"S. cerevisiae deletion strains, locus YAL040C, strain CLN3, active compounds read low",0.976
same,normalized growth,"S. cerevisiae deletion strains, locus YCL061C, strain MRC1 (second series), active compounds read low",1
same,normalized growth,[9],0.993
same,normalized growth,"S. cerevisiae deletion strains, locus YDR363W, strain ESC2, active compounds read low",1.01
same,normalized growth,"S. cerevisiae deletion strains, locus YER002W, strain NOP16, active compounds read low",1.02
same,normalized growth,[10],1.02
same,normalized growth,"S. cerevisiae deletion strains, locus YMR307W, strain GAS1, active compounds read low",0.997
same,normalized growth,"S. cerevisiae deletion strains, locus YNL128W, strain TEP1, active compounds read low",0.998
same,normalized growth,"S. cerevisiae deletion strains, locus YNL175C, strain NOP13, active compounds read low",0.998
same,normalized growth,"S. cerevisiae deletion strains, locus YNL197C, strain WHI3, active compounds read low",0.993
same,normalized growth,"S. cerevisiae deletion strains, locus YNL224C, strain SQS1, active compounds read low",0.997
same,normalized growth,"S. cerevisiae deletion strains, locus YOR083W, strain WHI5 (second series), active compounds read low",1.01
same,normalized growth,[11],1.02
same,normalized growth,[12],1
Cc1ccc(OS(=O)(=O)c2ccc(Cl)cc2)c([N+](=O)[O-])n1,normalized growth,"S. cerevisiae deletion strains, locus YAL013W, strain DEP1, active compounds read low",0.965
same,normalized growth,"S. cerevisiae deletion strains, locus YBR229C, strain ROT2, active compounds read low",0.987
same,normalized growth,[13],0.932
same,normalized growth,"S. cerevisiae deletion strains, locus YDL134C, strain PPH21, active compounds read low",0.968
same,normalized growth,[9],0.833
same,normalized growth,"S. cerevisiae deletion strains, locus YEL061C, strain CIN8, active compounds read low",0.964
same,normalized growth,"S. cerevisiae deletion strains, locus YGR078C, strain PAC10, active compounds read low",0.931
same,normalized growth,[10],0.978
same,normalized growth,[1],0.775
same,normalized growth,"S. cerevisiae deletion strains, locus YHR087W, strain rtc3, active compounds read low",0.975
same,normalized growth,"S. cerevisiae deletion strains, locus YJR043C, strain POL32, active compounds read low",0.945
same,normalized growth,"S. cerevisiae deletion strains, locus YJR075W, strain HOC1, active compounds read low",0.917
same,normalized growth,"S. cerevisiae deletion strains, locus YKL190W, strain CNB1, active compounds read low",0.968
same,normalized growth,"S. cerevisiae deletion strains, locus YLR039C, strain RIC1, active compounds read low",0.895
same,normalized growth,"S. cerevisiae deletion strains, locus YLR058C, strain SHM2 (second series), active compounds read low",0.988
same,normalized growth,"S. cerevisiae deletion strains, locus YLR085C, strain ARP6, active compounds read low",0.875
same,normalized growth,"S. cerevisiae deletion strains, locus YLR262C, strain YPT6, active compounds read low",0.908
same,normalized growth,"S. cerevisiae deletion strains, locus YML094W, strain GIM5, active compounds read low",0.953
same,normalized growth,"S. cerevisiae deletion strains, locus YMR219W, strain ESC1, active compounds read low",0.973
same,normalized growth,"S. cerevisiae deletion strains, locus YMR263W, strain SAP30, active compounds read low",0.95
same,normalized growth,"S. cerevisiae deletion strains, locus YNL153C, strain GIM3, active compounds read low",0.936
same,normalized growth,"S. cerevisiae deletion strains, locus YNL298W, strain CLA4 (second series), active compounds read low",0.915
same,normalized growth,"S. cerevisiae deletion strains, locus YNL322C, strain KRE1, active compounds read low",0.976
same,normalized growth,"S. cerevisiae deletion strains, locus YNR030W, strain Alg12, active compounds read low",0.943
same,normalized growth,[11],0.962
same,normalized growth,[12],0.943
same,normalized growth,"S. cerevisiae deletion strains, locus YPR135W, strain CTF4, active compounds read low",0.877
same,normalized growth,"S. cerevisiae strains, strain wild type, active compounds read low",0.949
Cc1ccc(OS(=O)(=O)c2c(Cl)sc(Cl)c2Br)c([N+](=O)[O-])n1,normalized growth,"S. cerevisiae deletion strains, locus YAR019C, strain CDC15, active compounds read low",0.964
same,normalized growth,"S. cerevisiae deletion strains, locus YBL105C, strain PKC1, active compounds read low",0.964
same,normalized growth,"S. cerevisiae deletion strains, locus YBR135W, strain CKS1, active compounds read low",0.968
same,normalized growth,"S. cerevisiae deletion strains, locus YBR136W, strain MEC1, active compounds read low",0.967
same,normalized growth,"S. cerevisiae deletion strains, locus YBR160W, strain CDC28, active compounds read low",0.963
same,normalized growth,"S. cerevisiae deletion strains, locus YDL017W, strain CDC7, active compounds read low",0.957
same,normalized growth,"S. cerevisiae deletion strains, locus YDL028C, strain MPS1, active compounds read low",0.972
same,normalized growth,[13],0.956
same,normalized growth,"S. cerevisiae deletion strains, locus YDL108W, strain KIN28, active compounds read low",0.965
same,normalized growth,"S. cerevisiae deletion strains, locus YDL132W, strain cdc53, active compounds read low",0.961
same,normalized growth,"S. cerevisiae deletion strains, locus YDL214C, strain PRR2, active compounds read low",0.962
same,normalized growth,"S. cerevisiae deletion strains, locus YDR052C, strain DBF4, active compounds read low",0.968
same,normalized growth,"S. cerevisiae deletion strains, locus YDR054C, strain cdc34, active compounds read low",0.956
same,normalized growth,"S. cerevisiae deletion strains, locus YDR226W, strain ADK1, active compounds read low",0.953
same,normalized growth,"S. cerevisiae deletion strains, locus YDR477W, strain SNF1, active compounds read low",0.97
same,normalized growth,"S. cerevisiae deletion strains, locus YER123W, strain YCK3, active compounds read low",0.952
same,normalized growth,"S. cerevisiae deletion strains, locus YER133W, strain GLC7, active compounds read low",0.975
same,normalized growth,"S. cerevisiae deletion strains, locus YFL009W, strain cdc4, active compounds read low",0.961
same,normalized growth,"S. cerevisiae deletion strains, locus YFL029C, strain CAK1, active compounds read low",0.96
same,normalized growth,"S. cerevisiae deletion strains, locus YFR003C, strain YPI1, active compounds read low",0.961
same,normalized growth,"S. cerevisiae deletion strains, locus YFR019W, strain FAB1, active compounds read low",0.98
same,normalized growth,"S. cerevisiae deletion strains, locus YFR028C, strain CDC14, active compounds read low",0.965
same,normalized growth,"S. cerevisiae deletion strains, locus YGR040W, strain KSS1, active compounds read low",0.972
same,normalized growth,"S. cerevisiae deletion strains, locus YGR052W, strain FMP48, active compounds read low",1
same,normalized growth,"S. cerevisiae deletion strains, locus YGR092W, strain DBF2, active compounds read low",0.951
same,normalized growth,[1],0.961
same,normalized growth,[2],0.929
same,normalized growth,"S. cerevisiae deletion strains, locus YHR082C, strain KSP1, active compounds read low",1.07
same,normalized growth,"S. cerevisiae deletion strains, locus YHR205W, strain SCH9, active compounds read low",0.953
same,normalized growth,"S. cerevisiae deletion strains, locus YIL147C, strain SLN1, active compounds read low",0.966
same,normalized growth,[3],0.968
same,normalized growth,"S. cerevisiae deletion strains, locus YJL128C, strain PBS2, active compounds read low",0.909
same,normalized growth,"S. cerevisiae deletion strains, locus YJL157C, strain FAR1, active compounds read low",0.96
same,normalized growth,"S. cerevisiae deletion strains, locus YJR016C, strain ILV3, active compounds read low",0.965
same,normalized growth,"S. cerevisiae deletion strains, locus YJR066W, strain TOR1 (second series), active compounds read low",0.956
same,normalized growth,[4],1.02
same,normalized growth,"S. cerevisiae deletion strains, locus YKL048C, strain ELM1, active compounds read low",0.965
same,normalized growth,"S. cerevisiae deletion strains, locus YKL067W, strain YNK1, active compounds read low",0.959
same,normalized growth,"S. cerevisiae deletion strains, locus YKL101W, strain HSL1, active compounds read low",0.979
same,normalized growth,"S. cerevisiae deletion strains, locus YKL193C, strain SDS22, active compounds read low",0.963
same,normalized growth,"S. cerevisiae deletion strains, locus YKL203C, strain TOR2, active compounds read low",0.991
same,normalized growth,[5],0.818 (active)
same,normalized growth,"S. cerevisiae deletion strains, locus YLR133W, strain CKI1, active compounds read low",0.968
same,normalized growth,"S. cerevisiae deletion strains, locus YLR403W, strain SFP1, active compounds read low",0.967
same,normalized growth,"S. cerevisiae deletion strains, locus YML070W, strain DAK1, active compounds read low",0.959
same,normalized growth,"S. cerevisiae deletion strains, locus YMR001C, strain CDC5, active compounds read low",0.957
same,normalized growth,"S. cerevisiae deletion strains, locus YMR205C, strain PFK2 (second series), active compounds read low",0.971
same,normalized growth,"S. cerevisiae deletion strains, locus YMR277W, strain FCP1, active compounds read low",0.961
same,normalized growth,"S. cerevisiae deletion strains, locus YNL006W, strain LST8, active compounds read low",0.962
same,normalized growth,"S. cerevisiae deletion strains, locus YNL020C, strain ARK1, active compounds read low",0.971
same,normalized growth,"S. cerevisiae deletion strains, locus YNL161W, strain CBK1, active compounds read low",0.968
same,normalized growth,[6],1.01
same,normalized growth,"S. cerevisiae deletion strains, locus YNL207W, strain RIO2, active compounds read low",0.955
same,normalized growth,"S. cerevisiae deletion strains, locus YNL222W, strain SSU72, active compounds read low",0.971
same,normalized growth,"S. cerevisiae deletion strains, locus YNL307C, strain MCK1 (second series), active compounds read low",0.965
same,normalized growth,"S. cerevisiae deletion strains, locus YOL078W, strain AVO1, active compounds read low",0.967
same,normalized growth,"S. cerevisiae deletion strains, locus YOL136C, strain PFK27, active compounds read low",0.957
same,normalized growth,"S. cerevisiae deletion strains, locus YOR061W, strain CKA2, active compounds read low",0.962
same,normalized growth,"S. cerevisiae deletion strains, locus YOR119C, strain RIO1, active compounds read low",1.04
same,normalized growth,[7],0.942
same,normalized growth,"S. cerevisiae deletion strains, locus YOR329C, strain SCD5, active compounds read low",0.959
same,normalized growth,"S. cerevisiae deletion strains, locus YPL031C, strain PHO85, active compounds read low",0.959
same,normalized growth,"S. cerevisiae deletion strains, locus YPL153C, strain RAD53, active compounds read low",0.963
same,normalized growth,"S. cerevisiae deletion strains, locus YPL204W, strain HRR25, active compounds read low",0.978
same,normalized growth,"S. cerevisiae deletion strains, locus YPL209C, strain IPL1, active compounds read low",0.963
same,normalized growth,[8],0.92
same,normalized growth,"S. cerevisiae deletion strains, locus YPR025C, strain CCL1, active compounds read low",0.964
same,normalized growth,"S. cerevisiae deletion strains, locus YPR106W, strain ISR1, active compounds read low",0.961
same,normalized growth,"S. cerevisiae deletion strains, locus YPR111W, strain DBF20, active compounds read low",0.948
same,normalized growth,"S. cerevisiae deletion strains, strain NNK1, active compounds read low",0.956
same,normalized growth,"S. cerevisiae deletion strains, strain TSCII, active compounds read low",0.957

# Reference: PubChem BioAssay AID1159580 (chemical genetic matrix, 2015)
